From PubChem BioAssay (NCATS) come the findings set out here.

Experiment [1] has as its target Rap guanine nucleotide exchange factor 3 (Homo sapiens) (UniProt O95398). Kind of experiment: Confirmatory qHTS for antagonist of cAMP-regulated guanine nucleotide exchange factor 3 (EPAC1) (AID 1645880). Further: nearly all actives have a fitted effect of over 55% in size. Further: potency means the concentration at half of the fitted maximal effect. The method in brief: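 Nucleotide exchange uses 100 nM EPAC1, 250 nM RAP1B-BODIPY-GDP and 50 uM GDP, with compounds in a concentration-titration series. After 5 min at room temperature, fluorescence (480 nm ex/540 nm em) is read every 5 min for 30 min. Data are normalized to control ATA and DMSO.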
A general note: In qHTS, concentration-response curves come from the screen itself.

For experiment [2] the target is unchanged. Kind of experiment: Confirmatory qHTS for agonist of cAMP-regulated guanine nucleotide exchange factor 3 (EPAC1) (AID 1645881).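 Further: EPAC1 catalysed release of BODIPY-GDP from Rap1B seen as fluorescence loss; nearly all actives have a fitted effect of over 75% in size.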
The target of experiment [3] is Rap guanine nucleotide exchange factor 4 (Homo sapiens) (UniProt Q8WZA2). Description: Confirmatory qHTS for agonist of cAMP-regulated guanine nucleotide exchange factor 4 (EPAC2) (AID 1645884).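 Further: nucleotide exchange releases bodipy-GDP from Rap1 and this lowers its fluorescence; on the % scale 0 is the no-effect control and ±100 the full control effect; nearly all actives have a fitted effect of over 65% in size.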
For experiment [4] the target is unchanged. Kind of experiment: Confirmatory qHTS for antagonist of cAMP-regulated guanine nucleotide exchange factor 4 (EPAC2) (AID 1645885). Further: on the % scale 0 is the no-effect control and ±100 the full control effect; nearly all actives have a fitted effect of over 25% in size.
Experiment [5] concerns the target Rap guanine nucleotide exchange factor 3 (Homo sapiens) (UniProt O95398). Description: Counterscreen qHTS for antagonist of cAMP-regulated guanine nucleotide exchange factor 3 (EPAC1) (AID 1645888).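 Further: fluorescence loss as bound BODIPY-GDP is released from Rap1B; % of control where 0% means no effect.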 The method in brief: (§1)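 Rap1B-BODIPY-GDP 250 nM + GDP 50 uM; cpds 7-pt, final 9.74 nM–152 uM (activator mode) or from 7.32 nM upwards (inhibitor mode); RT; FI 480/540 nm at 5 and 30 min, then ± cAMP, reread.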
In general terms: Counterscreens check selectivity or assay interference.

Experiment [6] has the same target. Kind of experiment: Counterscreen qHTS for agonist of cAMP-regulated guanine nucleotide exchange factor 3 (EPAC1) (AID 1645889). Further: % of control where 0% means no effect; nearly all actives have a fitted effect of over 40% in size. The method in brief: as §1
For experiment [7], the target named is Lysosomal acid glucosylceramidase (Homo sapiens) (UniProt P04062). Description: Glucocerebrosidase-p2 (AID 348; in the data active means potency below about 10 µM; further: potency means the concentration at half of the fitted maximal effect). To be noted: purified GBA, blue fluorogenic substrate, 40 min. In outline: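 Compounds titrated from 0.6 nM upwards against 0.2 nM enzyme in pH 5.9 citric acid/KH2PO4, taurocholate, tween-20; blue fluorogenic substrate 80 uM, 40 min room temperature, stopped and read Ex 365/Em 440 for AC50.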

Experiment [8] in a line: AP1 Signaling Pathway (AID 357; active means well fitted curve in either direction with a large enough effect, not every such curve was filed as active;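 further: ME-180 reporter cells stimulated with EGF at its EC50 level; on the % scale 0 is the no-effect control and ±100 the full control effect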). The method in brief: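 Modulation of EGF-driven AP-1 transcription was assessed with a beta-lactamase reporter in ME-180 cells. Compound and EC50 EGF were co-incubated 5 hours at 37 °C before 2.5-hour CCF4 loading at room temperature and dual-emission reading.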
The target in experiment [9] is Cytochrome P450 1A2 (Homo sapiens) (UniProt P05177). Description: p450-cyp1a2 (AID 410; calls by dose curve;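 further: -100% = full effect of reference inhibitor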). The method in brief: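 Human CYP1A2 (20nM) demethylated Luciferin-ME at its Km (100uM) in 100mM KPO4. After 10 min compound preincubation, NADPH regeneration ran the reaction 60 min at room temperature. Luciferin was read by luminescence, normalized to 57 uM furafylline.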
Experiment [10] addresses Glucocorticoid receptor (Homo sapiens) (UniProt P04150). Description: GR-GFP Redistribution (AID 450;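 active means compounds whose dose series gives a full or clear partial fitted curve of increased nuclear translocation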; further: potency means the concentration at half of the fitted maximal effect). As to conditions: U2OS GR-GFP nuclear translocation, laser cytometry, 2 h.
Experiment [11] shares this target. Description: GR-EFC Redistribution (AID 451; calls by dose curve; further: potency means the concentration at half of the fitted maximal effect). To be noted: CHO-K1 GR-EFC translocation, beta-gal luminescence, 2 h. The method in brief:
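Translocation of GR-ED fusion to nuclear EA restores b-gal, read by luminescence after 1 h room-temperature detection. Engineered CHO-K1 biosensor cells, 1,000/well, exposed 2 h at 37 C to titrations up to 46 uM final.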

Experiment [12] deals with Mitogen-activated protein kinase 10 (Mus musculus) (UniProt Q61831). Description: JNK3 AlphaScreen Assay (AID 530; active means well fitted curve in either direction with a large enough effect, not every such curve was filed as active;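 further: kinase came from lysate of stimulated human HepG2 cells; signal reports phosphorylation of biotinylated GST-cJun 1-79 at Ser73 with 10 µM ATP; series mostly up to about 57 µM; on the % scale 0 is the no-effect control and ±100 the full control effect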). The method in brief:
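Room-temperature AlphaScreen kinase assay; pre-activated HepG2 lysate as JNK3 source, biotin-GST-cJun(1-79) substrate, 10 uM ATP, compound 15 min preincubation.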
For orientation: In Alpha technology, singlet oxygen from a donor bead excites a nearby acceptor bead.

The target in experiment [13] is 3',5'-cyclic-AMP phosphodiesterase 4B (Homo sapiens) (UniProt Q07343). Description: qHTS Assay for Inhibitors of PDE-IV (AID 607; active means well fitted activation curve with a large enough effect in the main read-out, with a control signal flat, not every such curve was filed as active; further: % of control where 0% means no effect). The method in brief: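 Live HEK293 cells with a modified cyclic nucleotide-gated (CNG) channel report intracellular cAMP via membrane-potential dye fluorescence (ex 535/em 590 nm). Endogenous PDE-IV was targeted. Compounds were tested at up to 22.9 uM final; RO 20-1724 100 uM served as control.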

The target in experiment [14] is Cytochrome P450 2C9 (Homo sapiens) (UniProt P11712). Kind of experiment: qHTS Assay for Inhibitors and Substrates of Cytochrome P450 2C9 (AID 883). Further: potency means the concentration at half of the fitted maximal effect; nearly all actives have a fitted effect of over 60% in size. The method in brief:
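Inhibition of CYP2C9 is scored as loss of luminescence, with 57uM sulphaphenazole defining 100% inhibition. Substrate Luciferin-H is used at 100uM, equal to its KM; enzyme at 10nM in 25mM KPO4, 60 min at 37C with NADPH regeneration.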

Values without a mark were called inactive. Results filed as inconclusive are left out. Activity calls are given as the source filed them. Unless noted, the call rests on the fitted dose curve; in most records, active means well fitted curve in the direction sought with a large enough effect; inconclusive means small, poorly fitted or top-dose-only effect, or another doubt; inactive means no such curve, though single readings can be large; an effect the other way counts as inactive or inconclusive. Some results are limits rather than exact numbers.

Rap guanine nucleotide exchange factor 4 (Homo sapiens), sequence (Q8WZA2 whole entry, looked up): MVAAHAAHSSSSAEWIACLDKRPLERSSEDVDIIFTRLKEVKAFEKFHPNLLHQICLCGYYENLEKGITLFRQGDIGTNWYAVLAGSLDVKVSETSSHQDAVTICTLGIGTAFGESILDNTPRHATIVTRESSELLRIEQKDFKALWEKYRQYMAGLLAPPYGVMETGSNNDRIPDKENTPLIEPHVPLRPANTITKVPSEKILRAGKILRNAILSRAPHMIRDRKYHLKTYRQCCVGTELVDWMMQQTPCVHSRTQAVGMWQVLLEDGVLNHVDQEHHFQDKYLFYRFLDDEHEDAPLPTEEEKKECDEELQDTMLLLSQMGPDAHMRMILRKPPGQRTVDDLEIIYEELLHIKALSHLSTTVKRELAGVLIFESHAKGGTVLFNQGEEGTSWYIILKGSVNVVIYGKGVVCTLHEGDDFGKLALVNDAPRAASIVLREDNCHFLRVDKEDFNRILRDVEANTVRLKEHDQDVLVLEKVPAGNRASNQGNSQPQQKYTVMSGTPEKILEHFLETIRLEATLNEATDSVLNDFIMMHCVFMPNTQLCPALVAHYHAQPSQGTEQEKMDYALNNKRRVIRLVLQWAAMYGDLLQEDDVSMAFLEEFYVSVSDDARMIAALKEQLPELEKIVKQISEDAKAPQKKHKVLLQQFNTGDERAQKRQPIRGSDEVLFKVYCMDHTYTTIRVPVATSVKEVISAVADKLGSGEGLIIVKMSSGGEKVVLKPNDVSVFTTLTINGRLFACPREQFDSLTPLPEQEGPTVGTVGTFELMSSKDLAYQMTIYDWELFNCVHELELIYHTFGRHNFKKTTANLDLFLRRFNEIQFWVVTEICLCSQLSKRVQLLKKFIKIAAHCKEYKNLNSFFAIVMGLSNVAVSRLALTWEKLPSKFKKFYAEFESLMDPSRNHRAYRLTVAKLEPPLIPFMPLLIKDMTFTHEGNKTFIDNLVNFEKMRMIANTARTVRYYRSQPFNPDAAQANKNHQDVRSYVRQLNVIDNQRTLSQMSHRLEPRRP
Rap guanine nucleotide exchange factor 3 (Homo sapiens), sequence (O95398 whole entry, looked up): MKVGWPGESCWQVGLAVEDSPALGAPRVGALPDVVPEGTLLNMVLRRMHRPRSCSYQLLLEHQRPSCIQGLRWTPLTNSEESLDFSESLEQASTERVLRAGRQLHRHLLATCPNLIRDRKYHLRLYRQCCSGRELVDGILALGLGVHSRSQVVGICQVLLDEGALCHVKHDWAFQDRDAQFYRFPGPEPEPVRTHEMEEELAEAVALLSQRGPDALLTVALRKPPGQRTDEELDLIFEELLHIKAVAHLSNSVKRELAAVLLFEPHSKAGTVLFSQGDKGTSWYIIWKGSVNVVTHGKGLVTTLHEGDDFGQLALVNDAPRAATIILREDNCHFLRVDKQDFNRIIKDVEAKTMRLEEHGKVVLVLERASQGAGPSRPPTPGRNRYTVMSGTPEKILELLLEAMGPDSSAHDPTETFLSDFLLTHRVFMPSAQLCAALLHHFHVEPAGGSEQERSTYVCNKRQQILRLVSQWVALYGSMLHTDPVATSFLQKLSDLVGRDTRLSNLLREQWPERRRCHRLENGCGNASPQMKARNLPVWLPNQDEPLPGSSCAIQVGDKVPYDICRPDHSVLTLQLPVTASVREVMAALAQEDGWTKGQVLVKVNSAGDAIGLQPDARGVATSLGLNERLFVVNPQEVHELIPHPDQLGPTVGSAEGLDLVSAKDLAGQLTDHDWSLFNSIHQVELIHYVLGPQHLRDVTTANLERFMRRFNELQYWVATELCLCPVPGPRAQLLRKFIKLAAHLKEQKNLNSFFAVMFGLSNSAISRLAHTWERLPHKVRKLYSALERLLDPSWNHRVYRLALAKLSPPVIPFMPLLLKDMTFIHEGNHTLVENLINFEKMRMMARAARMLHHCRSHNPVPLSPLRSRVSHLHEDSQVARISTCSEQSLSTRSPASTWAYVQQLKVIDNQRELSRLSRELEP
Glucocorticoid receptor (Homo sapiens), sequence (P04150 whole entry, looked up): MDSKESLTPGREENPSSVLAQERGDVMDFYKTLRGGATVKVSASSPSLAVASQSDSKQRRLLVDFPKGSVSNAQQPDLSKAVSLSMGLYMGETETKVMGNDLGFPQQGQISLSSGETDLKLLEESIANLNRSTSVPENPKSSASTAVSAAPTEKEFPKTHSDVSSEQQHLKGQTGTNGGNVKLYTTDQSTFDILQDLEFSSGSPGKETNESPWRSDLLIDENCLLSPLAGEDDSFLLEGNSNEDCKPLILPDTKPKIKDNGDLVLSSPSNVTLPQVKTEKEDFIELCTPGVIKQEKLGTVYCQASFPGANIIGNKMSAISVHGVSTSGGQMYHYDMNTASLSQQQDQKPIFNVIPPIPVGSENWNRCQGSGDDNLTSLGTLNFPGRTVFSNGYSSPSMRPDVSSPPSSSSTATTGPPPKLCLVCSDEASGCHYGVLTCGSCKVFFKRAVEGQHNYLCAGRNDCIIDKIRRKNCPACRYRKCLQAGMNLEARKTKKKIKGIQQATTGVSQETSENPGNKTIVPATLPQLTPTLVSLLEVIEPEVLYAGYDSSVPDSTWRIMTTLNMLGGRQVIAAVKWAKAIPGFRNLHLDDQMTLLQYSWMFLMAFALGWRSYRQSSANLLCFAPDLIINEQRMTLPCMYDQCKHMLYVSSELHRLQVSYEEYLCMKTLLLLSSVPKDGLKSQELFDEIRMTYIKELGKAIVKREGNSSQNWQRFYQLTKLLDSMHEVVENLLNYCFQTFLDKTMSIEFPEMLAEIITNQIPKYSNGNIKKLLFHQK
3',5'-cyclic-AMP phosphodiesterase 4B (Homo sapiens), sequence (Q07343 whole entry, looked up): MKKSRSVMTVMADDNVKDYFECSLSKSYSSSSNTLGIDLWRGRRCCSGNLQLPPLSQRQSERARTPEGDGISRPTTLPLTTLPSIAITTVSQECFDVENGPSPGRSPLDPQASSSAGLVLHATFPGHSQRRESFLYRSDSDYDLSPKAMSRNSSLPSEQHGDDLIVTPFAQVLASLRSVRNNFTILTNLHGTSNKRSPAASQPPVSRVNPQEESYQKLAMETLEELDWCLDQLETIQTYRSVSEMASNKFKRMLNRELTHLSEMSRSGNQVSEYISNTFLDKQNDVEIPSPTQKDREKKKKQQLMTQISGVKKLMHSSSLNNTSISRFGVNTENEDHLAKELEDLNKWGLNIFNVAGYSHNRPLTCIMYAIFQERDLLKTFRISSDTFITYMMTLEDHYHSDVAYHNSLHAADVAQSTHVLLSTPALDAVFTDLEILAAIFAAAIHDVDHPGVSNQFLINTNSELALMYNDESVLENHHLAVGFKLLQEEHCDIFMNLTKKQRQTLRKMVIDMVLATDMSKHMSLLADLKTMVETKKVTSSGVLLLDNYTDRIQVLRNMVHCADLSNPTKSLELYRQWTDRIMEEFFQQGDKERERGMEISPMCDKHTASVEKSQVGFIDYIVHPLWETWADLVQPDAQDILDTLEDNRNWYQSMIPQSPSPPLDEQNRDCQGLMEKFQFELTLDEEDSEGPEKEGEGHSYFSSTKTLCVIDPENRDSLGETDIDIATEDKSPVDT
Cytochrome P450 2C9 (Homo sapiens), sequence (P11712 whole entry, looked up): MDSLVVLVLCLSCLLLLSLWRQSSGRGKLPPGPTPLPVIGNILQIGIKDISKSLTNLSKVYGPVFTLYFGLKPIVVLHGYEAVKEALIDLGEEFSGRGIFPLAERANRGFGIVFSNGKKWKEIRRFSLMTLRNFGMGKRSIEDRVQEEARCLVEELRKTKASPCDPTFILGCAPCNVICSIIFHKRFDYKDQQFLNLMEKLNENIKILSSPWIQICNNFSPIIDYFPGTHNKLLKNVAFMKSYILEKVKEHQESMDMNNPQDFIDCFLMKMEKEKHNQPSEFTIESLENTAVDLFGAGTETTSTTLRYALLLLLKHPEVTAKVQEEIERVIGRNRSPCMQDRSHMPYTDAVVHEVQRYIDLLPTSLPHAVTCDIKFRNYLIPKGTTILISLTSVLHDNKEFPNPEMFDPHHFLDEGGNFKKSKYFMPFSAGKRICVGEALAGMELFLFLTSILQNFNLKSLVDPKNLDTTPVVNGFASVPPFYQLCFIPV
Lysosomal acid glucosylceramidase (Homo sapiens), sequence (P04062 whole entry, looked up): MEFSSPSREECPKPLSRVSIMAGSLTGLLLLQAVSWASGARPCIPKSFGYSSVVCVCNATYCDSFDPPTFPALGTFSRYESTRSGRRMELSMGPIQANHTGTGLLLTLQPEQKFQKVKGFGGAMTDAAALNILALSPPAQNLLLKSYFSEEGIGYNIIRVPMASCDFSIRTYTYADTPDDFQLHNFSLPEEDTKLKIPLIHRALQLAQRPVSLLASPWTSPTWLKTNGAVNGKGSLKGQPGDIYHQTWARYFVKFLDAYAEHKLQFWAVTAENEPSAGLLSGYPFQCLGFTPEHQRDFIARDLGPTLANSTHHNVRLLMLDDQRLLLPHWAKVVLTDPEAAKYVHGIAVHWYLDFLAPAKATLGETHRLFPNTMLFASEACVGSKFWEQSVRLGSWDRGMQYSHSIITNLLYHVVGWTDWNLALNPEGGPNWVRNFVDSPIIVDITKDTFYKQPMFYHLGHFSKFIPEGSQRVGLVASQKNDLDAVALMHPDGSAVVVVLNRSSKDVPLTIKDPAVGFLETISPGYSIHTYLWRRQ
Cytochrome P450 1A2 (Homo sapiens), sequence (P05177 whole entry, looked up): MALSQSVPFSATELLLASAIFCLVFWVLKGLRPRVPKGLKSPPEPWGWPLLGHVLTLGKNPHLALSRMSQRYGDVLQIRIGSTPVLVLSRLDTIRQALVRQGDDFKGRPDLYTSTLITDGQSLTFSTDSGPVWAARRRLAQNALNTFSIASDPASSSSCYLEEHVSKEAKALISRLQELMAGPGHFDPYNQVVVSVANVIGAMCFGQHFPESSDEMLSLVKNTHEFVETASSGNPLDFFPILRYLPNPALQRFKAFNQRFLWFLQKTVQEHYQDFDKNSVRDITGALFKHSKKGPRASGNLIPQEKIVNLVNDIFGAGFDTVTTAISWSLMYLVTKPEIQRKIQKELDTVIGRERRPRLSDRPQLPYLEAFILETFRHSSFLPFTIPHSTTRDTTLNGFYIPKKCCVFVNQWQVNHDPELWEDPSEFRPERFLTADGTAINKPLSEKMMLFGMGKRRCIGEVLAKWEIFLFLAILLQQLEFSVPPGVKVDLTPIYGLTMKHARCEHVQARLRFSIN

Turning to `COc1ccc(N2C(=O)NC(=O)/C(=C/c3ccc([N+](=O)[O-])s3)C2=O)cc1`, in experiment [1], the Potency is 33.8 µM (active). For the same molecule, the Potency entry in experiment [2], in experiment [3], in [4] and in [6] was “inactive” in each case. For the same molecule, in [5], the outcome was inactive.

In the case of `CC(C)c1ccc(C(c2c(O)c3ccccc3oc2=O)c2c(O)c3ccccc3oc2=O)cc1`, the Potency in experiment [7] was above 11.4 µM; in [10], above 46 µM; in [11] it was above 9.22 µM; in [14], 3.16 µM (active); in [1], 15.1 µM (active). Also, the result in [8] and in experiment [5] was inactive. Further, the activity change, negative = inhibition was -18.8% [at 2.29 µM] in experiment [9] and -6.98% [at 11.4 µM] in experiment [12]. In addition, the Potency entry in [13], in experiment [2], in [3], in experiment [4] and in [6] was “inactive” each time.

`COc1cc(/C=C/c2nc3ccccc3c(=O)n2-c2cccc(O)c2)ccc1O`: the Potency entry in [2], in [3] and in [4] was “inactive” in each case. Further, in [5], the outcome was inactive.

With `O=[N+]([O-])c1ccc(CN2CC=C(c3ccccc3)CC2)cc1`, in experiment [2], the Potency entry was “inactive”. Moreover, the activation in experiment [3] is 0% [at 17.1 µM, percent relative to cAMP agonist control]. For the same molecule, in [4], the activity change, negative = inhibition was 0.463% [at 12.7 µM].

As to `CCCCC/C(=N/O)c1c(C)[nH]c2ccccc12`, the Potency entry in experiment [2], in [3] and in experiment [4] was “inactive” each time. Further, the outcome in [5] was inactive.

Consider `CCOC(=O)c1cc(CC)sc1/N=C/C1C(=O)NC(=S)NC1=O`, for which the Potency entry in [1] is “inactive”. Moreover, the activity change, negative = inhibition in experiment [4] was -21.4% [at 12.7 µM]; in experiment [5], -8.68% [at 30.8 µM].

With `O=C1CN=C(c2ccccc2)c2cc(Cl)ccc2N1Cc1ccc(Cl)cc1`, the Potency result in [1] and in experiment [3] was “inactive” in each case. Also, in experiment [4], the activity change, negative = inhibition is 1.14% [at 12.7 µM]. Moreover, in experiment [5], the result was inactive.

For `Cc1cccc(N2C(=O)NC(=O)/C(=C\c3cccn3-c3ccc(Cl)cc3)C2=O)c1`, the Potency result in experiment [2], in [3] and in experiment [4] was “inactive” throughout. The outcome in experiment [5] was inactive.

Take `COc1ccc(-n2c(/C=C/c3ccc(O)c(O)c3)nc3ccccc3c2=O)cc1`: the Potency result in experiment [2], in experiment [3] and in [4] was “inactive” throughout. In experiment [5], the molecule was called inactive.

Take `O=[N+]([O-])c1ccc(N2CCOCC2)c2c1no[n+]2[O-]`: in experiment [1], the Potency was 47.8 µM (active). Also, the Potency entry in [2], in [3] and in [6] was “inactive” in each case.

For the molecule `COC1C(C)OC(OC2CC(C)(O)Cc3cc4c(c(O)c32)C(=O)c2c(O)cc3c(c2C4=O)OC2OC3(C)C(O)C(N(C)C)C2O)C(OC)C1(C)OC` (centres undefined), the Potency entry in [1] was “inactive”. Also, in [3], the activation was 18.7% [at 17.1 µM, percent relative to cAMP agonist control]. Moreover, the activity change, negative = inhibition in [4] was 15.2% [at 12.7 µM]; in [5], 87.2% [at 30.8 µM].
